High-throughput results deposited in PubChem by several laboratories.
BaF3 parental = reduces parental Ba/F3 cell viability, JAK2V617F counter-screen; inhibition, % at 5.6 µM; CellTiter-Glo ATP luminescence; AID 1486; 1.1% of 220,000 active;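 active = inhibition above a per-campaign cutoff, the mean inhibition of all tested compounds plus 3 SD, cut at about 27% in these data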
IEC-6 tox = IEC-6 cytotoxicity, counter-screen for KLF5 inhibitors | luminescence viability | AID 1825 | 0.78% of 290,000 active | inhibition, % at 5 µM; in the data active = inhibition above about 22%
KLF5 inhibitor = kruppel-like factor 5 inhibition. DLD-1 KLF5 promoter-luciferase reporter, luminescence. inhibition, % at 5 µM. 0.23% of 290,000 active;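 active = inhibition above a per-plate limit of that plate's mean compound inhibition plus 3 SD, cut at about 60% in these data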;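 note: higher means less KLF5 promoter-driven luciferase light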
Ba/F3 V617F tox = loss of viability in JAK2V617F-driven Ba/F3 cells. Ba/F3 EpoR-JAK2V617F viability, ATP luminescence. inhibition, % at 5.6 µM. 1.1% of 220,000 active. AID 1446;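 active = inhibition above the campaign mean plus 3 SD over all tested compounds, cut at about 24% in these data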;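 note: cytokine-independent growth of Ba/F3 cells driven by EpoR plus mutant JAK2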
APP 5UTR inh = APP translation inhibition; SH-SY5Y APP 5'UTR-luciferase reporter, luminescence; inhibition, % at 2 µM; 0.82% of 190,000 active;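 active = inhibition above a set limit, derived from the sample mean plus 3 SD, cut at about 45% in these data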
Numbers stand for hits; – = inactive; · = not tested or not shown. In the library only some 1.9% were active in any assay of this set; here they are far more common.

SMILES	BaF3 parental	IEC-6 tox	KLF5 inhibitor	Ba/F3 V617F tox	APP 5UTR inh
COc1ccc(C2=CC(=O)C=CC2=O)cc1	–	–	–	–	48
COCCOc1ccc(C(F)(F)F)cc1NC(=O)COC(=O)C12CC3CC(CC(O)(C3)C1)C2	·	–	–	·	·
O=C(Nc1nnc(CCc2ccccc2)s1)c1ccccc1F	·	–	–	·	·
O=C(c1ccccc1)c1nn(-c2ccc(Cl)cc2)c(=O)cc1C(F)(F)F	30	–	–	–	–
CCOc1ccc(C(C)=O)cc1CN1c2ccc(S(N)(=O)=O)cc2CC1C (stereo not given)	·	–	–	·	·
Cc1nn(CC(=O)NCCCN2CC(C)CC(C)C2)c(=O)c2cccn12 (stereo not given)	·	–	–	·	·
CN(C)c1cc[n+](CC(=O)c2ccc(-c3ccccc3)cc2)cc1	68	–	–	99	–
COc1cc2c(cc1CN1CCN(C(=O)c3cc(OC)c(OC)c(OC)c3)CC1)OCO2	·	–	–	·	·
O=C(CCc1ccccc1)Nc1ccc(F)cc1F	–	–	–	–	47
Cc1ccc2c(c1)S/C(=C/c1ccc[n+](CCO)c1)N2C	68	–	–	87	–
O=C(Nc1ccccc1)NN(C(=O)CCl)c1ccccc1	·	–	–	·	·
Nc1c(Cl)ncnc1N/N=C/c1ccnc2ccccc12	–	–	–	–	–
Cc1ccc(NC(=O)CSc2nc3ccccc3c3nc4ccccc4n23)cc1	–	–	–	–	51
COc1ccc(C2Nc3ccccc3C(=O)N2NS(=O)(=O)c2ccccc2)cc1 (stereo not given)	–	–	–	–	–
CN1C(=O)NC(c2ccccc2[N+](=O)[O-])C2=C1CCCC2=O (stereo not given)	·	–	–	·	·
OCCNc1cnc2ccccc2n1	–	–	–	–	49
COc1ccc(/C=N/NC(=O)c2nc(-c3ccccc3)n(-c3ccccc3)n2)cc1	–	–	–	–	–
CCCCc1c(CCC)c(=N)c2ccccc2n1C	68.4	–	–	75.8	–
CCOC(=O)c1ccc(NC2c3ccccc3C(=O)N2c2ccc(C)cn2)cc1 (stereo not given)	–	–	–	–	–
Fc1ccc(-c2cn(-c3ccccc3)c3[n+]2CCS3)cc1	60	–	–	55	·
CCCCC(=O)NC(c1ccco1)c1cc(Cl)c2cccnc2c1O (stereo not given)	–	–	–	–	46
Nc1ncnc2c1ncn2[C@@H]1O[C@H](CO)C[C@@H]1O	–	66	–	–	·
COc1cccc(OCCCCCCN2CCOCC2)c1	–	–	–	–	50
CC(=O)c1ccc(C(=O)N2CCc3c([nH]c4ccccc34)C2c2cccc(C)n2)s1 (stereo not given)	–	–	–	–	·
C=C(C)CSc1nc2ccccc2[nH]1	88.8	–	–	–	–
SMILES	BaF3 parental	IEC-6 tox	KLF5 inhibitor	Ba/F3 V617F tox	APP 5UTR inh
O=C(Nc1ccc(S(=O)(=O)N2CCCCC2)cc1)c1ccc(CN2CCc3ccccc3C2)cc1	34	–	–	30	–
CCCCn1c(CN(C)Cc2ccccc2)nc2c1c(=O)n(C)c(=O)n2C	29	–	–	–	–
CCOC(=O)N1CCN(Cc2nc3cc(NC(=O)CC(C)C)ccc3n2CC)CC1	·	–	–	·	·
C=CCNC(=O)CSc1cc([N+](=O)[O-])cc(S(=O)(=O)Cc2ccccc2)c1	38.3	–	–	–	–
Cc1c(-c2ccc(Cl)cc2)[n+](=O)c(-c2ccccc2)cn1[O-]	–	–	–	–	·
COC(=O)c1ccc(CSc2nnc(Nc3ccc(OC)cc3)s2)o1	–	–	–	–	–
Clc1ccc(-c2cn(-c3ccccc3)c3[n+]2CCS3)cc1	78	–	–	54	–
COc1ccc(NC(=O)CSCc2cc(=O)n3c(C)csc3n2)cc1	·	–	–	·	·
O=C1CCC2S/C(=C/Nc3ccc(C(F)(F)F)cc3)C(=O)N12 (stereo not given)	–	–	–	–	72
C=CCNc1nc2c(c(=O)n(C)c(=O)n2C)n1Cc1ccc(F)cc1	40	–	–	40	–
Nn1cnc2cc3ccccc3cc2c1=O	·	–	–	·	·
Oc1c(Cl)cc(Cl)cc1/C=N/Nc1ncc(Br)cn1	–	–	–	–	81.0
O=C(c1ccc(Cl)cc1)c1cc([N+](=O)[O-])ccc1N1CCOCC1	74	–	–	72	93
CCOC(=O)c1[nH]c(C)c(CN(C(C)=O)c2ccc(OCC)cc2)c1C	–	32	–	–	–
O=C(CN(C(=O)c1csnn1)c1cccc2c1CCCC2)NCc1ccccc1	·	–	–	·	·
Cc1ccc(CN2CC(C(=O)Nc3ncccc3C)CC2=O)cc1 (stereo not given)	·	–	–	·	·
O=C(O)c1ccccc1Nc1ccc([N+](=O)[O-])cc1	44	–	–	45	–
CCN(CC)CCNC(=O)c1cc2c(=O)n(CC)c3ccccc3c2s1	·	–	–	·	·
O=C(Nc1ccc(OCC(F)(F)C(F)F)c(C(F)(F)F)c1)c1ccccc1O	87	–	–	48	–
Cc1nc(CN(C)C(=O)c2cc(COc3ccc4ncccc4c3)on2)cs1	38	–	–	–	–
CCCn1c2c(c(O)c(C(=O)Nc3nc4ccccc4s3)c1=O)CCCC2	81	–	–	–	–
CC1=C(C)/C(=N\OS(=O)(=O)c2ccc(C)cc2)C=CC1=O	68	–	–	88	90
CCC(=O)Nc1cccc(C(=O)/C=C/c2cc(Br)ccc2OC)c1	–	–	–	–	75.0
CCOC(=O)c1ccc(NC(=O)Cn2nnc3ccccc32)cc1	59.4	–	–	–	–
CCC(C(=O)Nc1ccc(C(=O)O)cc1NC(=O)C(CC)c1ccccc1)c1ccccc1 (stereo not given)	·	–	–	·	·
SMILES	BaF3 parental	IEC-6 tox	KLF5 inhibitor	Ba/F3 V617F tox	APP 5UTR inh
O=C(Cc1ccc(Br)cc1)N(Cc1ccccc1)c1ccccn1	–	–	–	–	–
CCOC(=O)c1cccc(N2C(=O)C3C4C=CC(CC4)C3C2=O)c1 (stereo not given)	·	–	–	·	·
O=C(NCC1CCCO1)c1cccc(S(=O)(=O)N2CCOCC2)c1 (stereo not given)	·	–	–	·	·
COc1ccc(S(=O)(=O)N2CCCCC2)cc1NC(=O)c1ccco1	·	–	–	·	·
CCOC(=O)c1[nH]c(C)c(CN(CCc2ccccc2)S(C)(=O)=O)c1C	–	–	–	–	–
Cc1nc2ncccn2c1-c1csc(Nc2ccccc2)n1	–	–	–	–	–
C/C(=N\NC(=O)c1c[nH]c2ccccc12)c1ccco1	–	–	–	–	–
COc1cc2c(cc1OC)CN(C(=O)CCNS(=O)(=O)c1ccccc1F)CC2	·	–	–	·	·
